Experimental data: PubChem BioAssay (NCATS)
Results filed as inconclusive are left out. The source made the active and inactive calls. The call rests on the fitted dose curve; in most records, active means well fitted curve in the direction sought with a large enough effect; inconclusive means small, poorly fitted or top-dose-only effect, or another doubt; inactive means no such curve, though single readings can be large; an effect the other way counts as inactive or inconclusive.

Assays:
[1] = HPAF-II 24hr Apoptosis Induction qHTS against the NCATS CANVASS Library (AID 1347356)
Outline: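 HPAF-II cells (500/well) exposed to compounds in 11-point series for 24 h at 37 degrees C; caspase-3/7 activity read by Caspase-Glo luminescence after 15 min at room temperature. Doxorubicin titration as control.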

[2] = HEK293 18hr Apoptosis Induction qHTS against the NCATS CANVASS Library (AID 1347357)
Outline: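 Caspase-Glo 3/7 luminescence (15 min, room temperature) measured apoptosis after an 18-hour, 37 degrees C exposure of HEK293 cells (500 cells/well) to compounds in 11 points.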

[3] = HPAF-II 12hr Apoptosis Induction qHTS against the NCATS CANVASS Library (AID 1347358)
Outline: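 HPAF-II cells, 500/well in DMEM + 10% FBS, exposed 12 hours at 37 degrees C to compound (11-point). Caspase-Glo 3/7 added for 15 min at room temperature; luminescence reflects caspase-3/7 activity.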

[4] = HEK293 24hr Apoptosis Induction qHTS against the NCATS CANVASS Library (AID 1347359)
Outline: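 Caspase-3/7 activation measured as luminescence from the DEVD-based Caspase-Glo reagent, 15 min at room temperature, following 24-hour compound treatment of HEK293 cells.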

[5] = HPAF-II 18hr Apoptosis Induction qHTS against the NCATS CANVASS Library (AID 1347360)
Outline: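 Caspase-3/7 activation was measured with luminescent Caspase-Glo 3/7 reagent (15 min, RT) in HPAF-II cancer cells (500 cells/well). Before detection, cells had been treated for 18 h at 37 C with compounds (11 points).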

[6] = HEK293 12hr Apoptosis Induction qHTS against the NCATS CANVASS Library (AID 1347361)
Outline: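 HEK293 cells (500/well, DMEM + 10% FBS) were exposed to natural products across an 11-point series for 12 hours at 37 degrees C. Caspase-3/7 activity was then measured with DEVD luciferase luminescence after 15 min at room temperature.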

[7] = system: NAD(P)H diaphorase (Clostridium kluyveri); experiment: Diaphorse counterscreen qHTS: Assay Interference Panel against the NCATS CANVASS Library (AID 1347362)
Outline: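 Counterscreen for coupling-enzyme interference: resorufin fluorescence from resazurin/NADH turnover, read after 5 min at room temperature. Compounds were tested over an 11-point series after 15 min dark preincubation with diaphorase in PBS-Tween.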

[8] = molecular target: Luciferin 4-monooxygenase (Photinus pyralis) (UniProt P08659); experiment: Firefly luciferase counterscreen qHTS: Assay Interference Panel against the NCATS CANVASS Library (AID 1347363)
Outline: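 Luminescence inhibition readout: compounds (11-point qHTS) sat 15 min at room temperature with substrate mix (0.013 mM luciferin and ATP), then firefly luciferase was added and signal read 5 min later.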

[9] = KB-8-5-11 Cancer Cell Toxicity qHTS against the NCATS CANVASS Library (AID 1347364); further: nearly all actives have a fitted effect of over 75% in size
Outline: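 KB-8-5-11 cells, 500/well in DMEM + 10% FBS, given compounds in an 11-point series. Incubated 72 h at 37 °C. Viability by CellTiter-Glo luminescence. Confirmation also run with 1 uM tariquidar.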

[10] = KB-3-1 Cancer Cell Toxicity qHTS against the NCATS CANVASS Library (AID 1347366); further: nearly all actives have a fitted effect of over 75% in size
Outline: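 CellTiter-Glo luminescence measured viability after 72 h at 37C. KB-3-1 cells were seeded at 500 per well in DMEM/10% FBS.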

[11] = qHTS for ATAD5 Agonist screened against the NCATS CANVASS Library (AID 1347367);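 further: luciferase reporter driven by ATAD5 which rises upon DNA damage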
Outline: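 Genotoxicity via ATAD5-luciferase luminescence after 16 h compound exposure (11-point series) at 37C in HEK293T-ATAD5 cells. CellTiter-Fluor viability read precedes the luminescence read; MMS serves as positive control.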

[12] = MCF7 Cancer Cell Toxicity qHTS against the NCATS CANVASS Library (AID 1347369)
Outline: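 Cytotoxicity was measured as CellTiterGlo luminescence (ATP) after 72 h at 37 °C. The cells were MCF7 at 500 per well, with an 11-point compound concentration series.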

[13] = qHTS for ATAD5 Antagonist screened against the NCATS CANVASS Library (AID 1347370);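 further: HEK293T cells carrying an ATAD5 luciferase reporter co-treated with 10 µM 5-fluorouridine; nearly all actives have a fitted effect of over 65% in size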
Outline: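 HEK293T cells with stably integrated ATAD5-luciferase reporter, 2000/well, 5 h attachment; compounds plus 10 µM 5-fluorouridine, 16 h at 37 °C. Luciferase luminescence read, with CellTiter-Fluor viability read first.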

[14] = J3T Cancer Cell Toxicity qHTS against the NCATS CANVASS Library (AID 1347371);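 further: J3T is a canine glioma cancer cell line seeded at 500 cells per well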
Outline: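 J3T dog glioma cells, 500 per well, treated 72 h at 37C with compounds (11-point qHTS); viability from ATP content by CellTiterGlo luminescence; bortezomib titration as control.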

[15] = molecular target: Nuclear receptor subfamily 1 group I member 3 (Homo sapiens) (UniProt Q14994); experiment: qHTS for Constitutive Androstane Receptor (CAR) Antagonist screened against the NCATS CANVASS Library (AID 1347372);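 further: cells stimulated with 50 nM CITCO agonist so inhibition reflects antagonism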
Outline: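 HepG2-CYP2B6-hCAR double-stable cells plated, 4hr attach; cpd pin-transferred; CITCO 50 nM final; 24hr 37C/5% CO2; CellTiter-Fluor 1hr (fluorescence), then ONE-Glo luminescence.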

[16] = molecular target: Nuclear receptor subfamily 1 group I member 3 (Homo sapiens) (UniProt Q14994); experiment: qHTS for Constitutive Androstane Receptor (CAR) Agonist screened against the NCATS CANVASS Library (AID 1347373);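 further: every well also contained 1.5 µM PK11195 alongside the test compound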
Outline: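 HepG2 cells stably carrying hCAR and a CYP2B6-2.2kb luciferase reporter, treated 24hr at 37C with compounds plus 1.5uM PK11195; activation by ONE-Glo luminescence, viability by CellTiter-Fluor.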

[17] = 10-beta competent E. coli microbial cell viability qHTS against the NCATS CANVASS Library (AID 1347376)
Outline: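 10-beta competent E. coli (0.2 OD) were exposed overnight at 37C to compounds in an 11-point series. Viability was read as ATP-dependent BacTiter-Glo luminescence after 20 min at room temperature.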

[18] = DH5-alpha competent E. coli microbial cell viability qHTS against the NCATS CANVASS Library (AID 1347377); conditions: BacTiter-Glo ATP luminescence, overnight; at 46.1 µM (top of the series)
Outline: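 DH5-alpha E. coli suspension was exposed to an 11-point compound series overnight at 37 °C. Viable cells quantified by ATP luminescence (BacTiter-Glo) after 20 min at room temperature.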

[19] = qHTS for H2AX Agonists against the NCATS CANVASS Library (AID 1347378)
Outline: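 Phospho-H2AX (S139) in CHO-K1 lysates measured by HTRF, reported as 665/615 nm emission ratio after 24 hr antibody incubation at room temperature. Cells were first treated with a compound series for 3 hr at 37C (0.76% DMSO final).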

[20] = qHTS for Inflammasome Signaling Inhibitors: IL-1-beta AlphaLISA screen against the NCATS CANVASS Library (AID 1347379); conditions: THP-1 LPS/ATP, IL-1B AlphaLISA secretion, 16 h; at 57.5 µM (top of the series);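 further: human THP-1 cells primed with LPS then triggered with ATP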
Outline: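 THP-1 cells pretreated 1 hr with compound (up to 57.5 uM final), then stimulated with LPS (250 ng/mL final) and ATP (1.25 mM final). Secreted IL-1B measured by AlphaLISA after 16 hr; glyburide as positive control.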

Measured: outcome

Chain of Nuclear receptor subfamily 1 group I member 3 (Homo sapiens) (Q14994 whole entry, looked up): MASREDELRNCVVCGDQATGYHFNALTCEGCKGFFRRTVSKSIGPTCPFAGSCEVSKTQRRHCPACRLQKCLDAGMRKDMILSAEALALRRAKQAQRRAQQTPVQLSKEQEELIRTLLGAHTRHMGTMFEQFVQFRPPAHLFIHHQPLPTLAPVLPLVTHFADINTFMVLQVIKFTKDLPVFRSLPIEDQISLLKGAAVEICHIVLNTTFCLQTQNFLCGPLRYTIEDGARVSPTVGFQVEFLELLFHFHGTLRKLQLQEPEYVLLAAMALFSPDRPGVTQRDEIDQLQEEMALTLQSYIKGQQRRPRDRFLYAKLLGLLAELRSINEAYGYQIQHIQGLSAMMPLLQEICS
Chain of Luciferin 4-monooxygenase (Photinus pyralis) (P08659 whole entry, looked up): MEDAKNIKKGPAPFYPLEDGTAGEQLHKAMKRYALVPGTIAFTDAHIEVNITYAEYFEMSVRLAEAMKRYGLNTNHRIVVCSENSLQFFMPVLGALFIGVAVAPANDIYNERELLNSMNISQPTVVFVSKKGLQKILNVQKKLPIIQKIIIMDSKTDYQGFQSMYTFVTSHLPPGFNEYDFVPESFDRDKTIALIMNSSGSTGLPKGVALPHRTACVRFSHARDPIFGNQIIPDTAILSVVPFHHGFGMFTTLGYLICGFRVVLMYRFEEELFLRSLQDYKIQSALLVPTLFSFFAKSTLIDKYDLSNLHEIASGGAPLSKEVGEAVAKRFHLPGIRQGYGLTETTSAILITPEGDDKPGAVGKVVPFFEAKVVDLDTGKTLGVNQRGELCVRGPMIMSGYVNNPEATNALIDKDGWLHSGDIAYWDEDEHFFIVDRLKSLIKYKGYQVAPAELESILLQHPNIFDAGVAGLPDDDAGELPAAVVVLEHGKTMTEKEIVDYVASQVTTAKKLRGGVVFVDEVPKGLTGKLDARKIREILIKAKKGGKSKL

COc1ccc2[nH]cc(CCNC(C)=O)c2c1
inactive: all assays above
